The record followed here is PubChem BioAssay (NCI).

This is part of a sample that, as a whole, favours compounds with a hit. Of some 83,000 tested, about 20% had one in any assay.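 Results are percent growth after 48 hours of single-concentration exposure. 100 means growth as in untreated cells, lower positive values show inhibition; negative values down to -100 show cell death.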 Unmarked numbers belong to inactive results. Calls of active or inactive are those of the source. The calls were made as follows: active = growth percent below 10; inactive = the rest.

Some test systems named below: RPMI-8226 leukemia; OVCAR-8 ovarian; OVCAR-5 ovarian; OVCAR-4 ovarian; SK-OV-3 ovarian; IGROV1 ovarian; HS 578T breast; NCI/ADR-RES ovarian; T-47D breast; BT-549 breast; MDA-MB-435 melanoma; SW-620 colon; MCF7 breast; HCT-116 colon; HCC-2998 colon; KM12 colon; OVCAR-3 ovarian.
Common to all, as to assay: NCI-60 one-dose screen, 48 h (100 = growth as untreated, 0 = no growth, -100 = all killed)
Details in all cases: 10 µM unless noted

`Nc1nc(N)c2c(n1)NC(c1ccc(Cl)cc1)CC(c1ccc(Nc3nc(NCCO)nc(Nc4ccc(Cl)cc4)n3)cc1)=N2` (stereo not given): the growth with RPMI-8226 leukemia is -32.5% (active); in the test with OVCAR-8 ovarian, 17.6%; in the test with OVCAR-5 ovarian, 84.8%; in the test with OVCAR-4 ovarian, 34.6%; with SK-OV-3 ovarian it was 100%; in the test with IGROV1 ovarian it was 37%. The growth with HS 578T breast is 55.7%; in the test on NCI/ADR-RES ovarian, 56.5%; with T-47D breast, 51.9%; in the test with BT-549 breast, 58.3%; in the test with MDA-MB-435 melanoma it was 5.23% (active); in the test with SW-620 colon, -36.2% (active). The growth in the test on MCF7 breast is -75.1% (active); in the test with HCT-116 colon, -84.8% (active); with HCC-2998 colon, 18.6%; in the test with KM12 colon, 11.5%.
In the case of `COC(=O)c1nc(-c2ccc(C)cc2)oc1S(=O)(=O)N1CCN(c2oc(-c3ccccc3)nc2C#N)CC1`, the growth is 97.7% with RPMI-8226 leukemia; 102% with OVCAR-8 ovarian; 108% with OVCAR-5 ovarian; 106% in the test on OVCAR-4 ovarian; 119% in the test on SK-OV-3 ovarian; 106% in the test on IGROV1 ovarian. Besides, the growth with HS 578T breast was 108%; in the test on NCI/ADR-RES ovarian, 103%; in the test with T-47D breast it was 111%; in the test with BT-549 breast, 99.7%; in the test with MDA-MB-435 melanoma it was 102%; in the test with SW-620 colon, 99.5%. For the same molecule, the growth in the test on MCF7 breast is 80.6%; in the test with HCT-116 colon, 92.8%; in the test with HCC-2998 colon, 113%; in the test with KM12 colon, 101%.
As for `NCCN1CCN(c2nc(-c3ccccc3)nc3nc(-c4ccccc4)oc23)CC1`, the growth in the test with RPMI-8226 leukemia is -27.9% (active); in the test on OVCAR-8 ovarian, -16.4% (active); in the test with OVCAR-5 ovarian, -82.9% (active); in the test on OVCAR-4 ovarian, -59.7% (active); in the test on SK-OV-3 ovarian it was 100%; with IGROV1 ovarian, -71.6% (active). Also, the growth is -78.6% (active) in the test with OVCAR-3 ovarian; 100% in the test with HS 578T breast; -45.3% (active) in the test with NCI/ADR-RES ovarian; -16.2% (active) in the test on T-47D breast; 92.5% in the test with BT-549 breast; -77.6% (active) with MDA-MB-435 melanoma. The growth in the test on SW-620 colon was -55% (active); with MCF7 breast, -88.3% (active); in the test with HCT-116 colon, -82.2% (active); in the test with KM12 colon it was -55.4% (active).
Take `COc1cnc2c(c1)C(=O)c1c-2n(CCCNCC2CC2)c(=O)c2cc(F)ccc12`: the growth was -38.5% (active) with RPMI-8226 leukemia; -61.6% (active) in the test with OVCAR-8 ovarian; -6.47% (active) in the test with OVCAR-5 ovarian; -4.75% (active) in the test with OVCAR-4 ovarian; -38% (active) with SK-OV-3 ovarian; 10.3% in the test with IGROV1 ovarian. For the same molecule, the growth was 26.1% in the test on HS 578T breast; 5.01% (active) in the test on NCI/ADR-RES ovarian; -21.2% (active) in the test on T-47D breast; -0.964% (active) with BT-549 breast; 10% in the test with MDA-MB-435 melanoma; -29.6% (active) with SW-620 colon. The growth in the test on MCF7 breast is -8.09% (active); in the test with HCT-116 colon, -79.7% (active); in the test with HCC-2998 colon, -41% (active); with KM12 colon, -8.57% (active).
Regarding `COCCOc1ccc(-c2csc(NC(=O)CN3CCN(CCO)CC3)n2)cc1NS(=O)(=O)c1cccc2c(N(C)C)cccc12`, the growth was 54.6% in the test with RPMI-8226 leukemia; 81.2% with OVCAR-8 ovarian; 94.2% in the test with OVCAR-5 ovarian; 96% in the test with OVCAR-4 ovarian; 92.9% with SK-OV-3 ovarian; 82.9% in the test on IGROV1 ovarian. Moreover, the growth in the test on HS 578T breast was 70.1%; in the test on NCI/ADR-RES ovarian it was 97.2%; in the test on T-47D breast, 84.5%; in the test with BT-549 breast, 96.1%; in the test with MDA-MB-435 melanoma, 83%; in the test with SW-620 colon, 93.4%. Also, the growth is 93.6% in the test with MCF7 breast, 10.8% in the test on HCT-116 colon, 91.3% in the test with HCC-2998 colon and 97.4% in the test with KM12 colon.
On to `Oc1ccc(CSc2nnc(-c3ccncc3)n2-c2ccccc2)c2cccnc12`, for which the growth in the test with RPMI-8226 leukemia is 13.6%; in the test on OVCAR-8 ovarian, 18.3%; with OVCAR-5 ovarian, 45.7%; in the test with OVCAR-4 ovarian, 17%; with SK-OV-3 ovarian it was 9.36% (active); in the test with IGROV1 ovarian, 8.84% (active). Besides, the growth in the test on OVCAR-3 ovarian is 5.81% (active); in the test with HS 578T breast it was 15.4%; in the test on NCI/ADR-RES ovarian, 9.52% (active); in the test with T-47D breast, 14.5%; in the test with BT-549 breast it was 41.9%; with MDA-MB-435 melanoma, 20%. Also, the growth in the test with SW-620 colon is 16.5%; in the test on MCF7 breast it was 2.74% (active); in the test on HCT-116 colon, 22.5%; in the test on HCC-2998 colon it was 35.9%; in the test with KM12 colon it was 16.9%.
As for `COc1ccc2oc3c4[nH]c5ccccc5c4c4c(c3c2c1)C(=O)N(O)C4=O`, the growth with RPMI-8226 leukemia was 91.9%; in the test on OVCAR-8 ovarian, 102%; in the test with OVCAR-5 ovarian, 109%; with OVCAR-4 ovarian, 104%; with SK-OV-3 ovarian it was 98.9%; with IGROV1 ovarian it was 94.9%. Moreover, the growth in the test on HS 578T breast was 89.9%; in the test with NCI/ADR-RES ovarian, 101%; in the test with T-47D breast it was 97.7%; with BT-549 breast, 104%; in the test on MDA-MB-435 melanoma, 106%; in the test with SW-620 colon it was 92.1%. The growth is 90.3% in the test with MCF7 breast, 104% with HCT-116 colon, 101% with HCC-2998 colon and 101% in the test with KM12 colon.
For `CCCCCCNC(=O)Oc1ccc(/C(=C(/C)c2ccc(Cl)cc2)c2ccc(OCCN3CCCC3)cc2)cc1`, the growth in the test on RPMI-8226 leukemia was -35.8% (active); in the test with OVCAR-8 ovarian it was 56.8%; in the test with OVCAR-5 ovarian, 67.8%; with OVCAR-4 ovarian, 54.6%; in the test on SK-OV-3 ovarian it was 78.8%; in the test with IGROV1 ovarian it was 32.6%. Further, the growth in the test with OVCAR-3 ovarian was 23.4%; in the test with HS 578T breast, 61.1%; with NCI/ADR-RES ovarian, 50.4%; in the test on T-47D breast it was 41%; with BT-549 breast, 71.6%; with MDA-MB-435 melanoma it was 51.6%. Further, the growth in the test with SW-620 colon is -30.7% (active); with MCF7 breast, -41.8% (active); with HCT-116 colon, -43.9% (active); in the test on HCC-2998 colon, 37.1%; in the test with KM12 colon, 29.7%.
